Experimental data taken from PubChem BioAssay (Tox21).
Values joined by “and” are separate entries in the source; they are usually repeats but may differ in a detail not shown here. Equal values may be shown once. Results filed as inconclusive are left out. A call without a number means that no potency is given here. Where a structure was tested more than once in an assay, its records may differ in their call. Active and inactive are the calls of the source. Unless noted, the call rests on the fitted dose curve. Square brackets hold non-standard residues; d marks the D form. Peptide text beside a SMILES is read from it. pGlu = O=C1CC[C@@H](C(=O)O)N1

What was measured:
[1] = biological target: Gonadotropin-releasing hormone receptor (Homo sapiens) (UniProt P30968); test: Human gonadotropin-releasing hormone receptor (GnRHR) small molecule agonists, calcium flux assay in GnRHR-HEK293 cells (AID 1920063); further: nearly all actives have a fitted effect of over 35% in size; further: potency means the concentration at half of the fitted maximal effect
In short: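 GnRHR-HEK293, 1500 cells/well, 18 h 37 C/5% CO2; Ca dye 1 h 37 C; cpd pinned (DMSO), agonist mode; kinetic FL 480/540, 3 min, 1 s reads; 15 conc, n=3.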

[2] = G protein-coupled receptor (GPCR) small molecule agonists, calcium flux assay: HEK293 wild type cell line counter screen (AID 1920065)
In short: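 Kinetic fluorescence at Ex/Em 480/540, recorded every second over 3 min, served as the read-out after compound addition. Each compound was tested at 15 concentrations in triplicate on cells pre-loaded with calcium dye for 1 h.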

[3] = p53 small molecule agonists, cell-based qHTS assay with human liver microsomes (AID 1963577)
In short: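 p53RE-bla reporter cells were pre-incubated 5 h at 37 C, then treated with compounds plus human liver microsomes (0.5 mg/mL final) and NADPH (0.5 mg/mL final) for 16 h at 37 C. Beta-lactamase activity was read by LiveBLAzer fluorescence after 2 h at room temperature.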

[4] = p53 small molecule agonists, cell-based qHTS assay with rat liver microsomes (AID 1963578)
In short: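 p53RE-bla cells were exposed to compounds together with rat liver microsomes (0.5 mg/mL final) and NADPH (0.5 mg/mL final) for 16 h at 37 C, then read by LiveBLAzer beta-lactamase fluorescence after 2 h at room temperature.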

[5] = p53 small molecule agonists, cell-based qHTS assay with human liver microsomes: qHTS cell viability counter screen (AID 1963579); further: nearly all actives have a fitted effect of over 45% in size; further: potency means the concentration at half of the fitted maximal effect
In short: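 p53RE-bla cells (4,000/well) were pre-incubated 5 h at 37 C, then given compounds in DMSO plus human liver microsomes (0.5 mg/mL final) and NADPH (0.5 mg/mL final) for 16 h at 37 C. Viability was read by CellTiter-Glo luminescence.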

[6] = p53 small molecule agonists, cell-based qHTS assay with rat liver microsomes: qHTS cell viability counter screen (AID 1963580); further: nearly all actives have a fitted effect of over 45% in size; further: potency means the concentration at half of the fitted maximal effect
In short: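 In HCT-116 cells carrying a p53 response element-bla reporter, compounds were metabolically activated in situ by rat liver microsomes with NADPH over 16 h. Cell ATP content then served as the cytotoxicity measure.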

[7] = p53 small molecule agonists, cell-based qHTS assay: qHTS cell viability counter screen (AID 1963581); further: nearly all actives have a fitted effect of over 45% in size
In short: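 HCT-116 p53RE-bla cells, 4,000/well, plated 5 h before compound pin transfer; 16 h at 37 C; bla substrate 2 h RT; then CellTiter-Glo, 30 min RT, luminescence.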

[8] = biological target: 5-hydroxytryptamine receptor 2A (Homo sapiens) (UniProt P28223); test: 5-hydroxytryptamine receptor 2A (HTR2A) small molecule antagonists, cell-based qHTS assay (AID 1963586); further: nearly all actives have a fitted effect of over 45% in size; further: potency means the concentration at half of the fitted maximal effect
In short: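 Antagonist-mode intracellular calcium assay: DOI (4 nM) added after 5 min compound pre-incubation at room temperature to dye-loaded HTR2A-CHO cells. Fluorescence followed for 3 min, sampled every second.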

[9] = biological target: 5-hydroxytryptamine receptor 2A (Homo sapiens) (UniProt P28223); test: 5-hydroxytryptamine receptor 2A (HTR2A) small molecule agonists, cell-based qHTS assay (AID 1963587); further: nearly all actives have a fitted effect of over 30% in size; further: potency means the concentration at half of the fitted maximal effect
In short: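 HTR2A-CHO cells, plated 18 h at 37 C/5% CO2, dye-loaded 1 h at 37 C; compounds in DMSO added by pin tool (agonist mode). Intracellular calcium flux read as kinetic fluorescence on FDSS over 2 min at 1 s intervals.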

[10] = biological target: Muscarinic acetylcholine receptor M1 (Homo sapiens) (UniProt P11229); test: Cholinergic receptor muscarinic 1 (CHRM1) small molecule antagonists, cell-based qHTS assay (AID 1963588); further: nearly all actives have a fitted effect of over 40% in size; further: potency means the concentration at half of the fitted maximal effect
In short: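 CHRM1-CHO calcium-flux assay, antagonist mode. Cells were seeded 18 h, dye-loaded 1 h at 37 C and given compound for 5 min at RT, then acetylcholine was added at 50nM. FDSS fluorescence was read 3 min; 15 concentrations, three runs.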

[11] = biological target: Muscarinic acetylcholine receptor M1 (Homo sapiens) (UniProt P11229); test: Cholinergic receptor muscarinic 1 (CHRM1) small molecule agonists, cell-based qHTS assay (AID 1963589); further: nearly all actives have a fitted effect of over 35% in size
In short: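 Human M1 in stable CHO line; 18 h plating, 1 h dye load 37 C; cpd added (agonist mode); Ca2+ fluorescence kinetic read, 1 s intervals; 15 conc, 3 runs.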

[12] = cAMP Responsive Elements (CRE) small molecule antagonists, cell-based qHTS assay (AID 1963591; active means well fitted inhibition curve with a large enough effect in the signal ratio in the repeat runs, not every such curve was filed as active; the % refers to the signal ratio)
In short: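 Beta-lactamase reporter read by FRET substrate (LiveBLAzer B/G) after 2 h at room temperature. CRE-bla HEK293T cells had received compound plus 0.25 uM (final) NKH477 for 3 h at 37 °C.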

[13] = biological target: Beta-2 adrenergic receptor (Homo sapiens) (UniProt P07550); test: Adrenergic beta2 receptor (ADRB2) small molecule antagonists, cell-based qHTS assay (AID 1963592); further: series mostly up to about 92 µM; nearly all actives have a fitted effect of over 50% in size
In short: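 Cells (CHO, stable ADRB2 overexpression) incubated 18-20hr at 37C; compounds added from DMSO; agonist mix (1nM isoproterenol, 100uM IBMX, 25uM Ro-20-1724) added; 0.5hr RT; d2-cAMP and anti-cAMP-cryptate added; 1hr RT; 665/615 nm read.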

[14] = biological target: D(2) dopamine receptor (Homo sapiens) (UniProt P14416); test: Dopamine D2 receptor (DRD2) small molecule agonists, cell-based qHTS assay (AID 1963594); further: nearly all actives have a fitted effect of over 35% in size
In short: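 HEK293 cells stably expressing DRD2 were cultured 24 h at 37 C, then given Ro20-1724 (0.1 mM final) and compounds for 10 min at room temperature. NKH477 (200nM) was then added for 30 min. cAMP was read by HTRF.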

[15] = biological target: D(2) dopamine receptor (Homo sapiens) (UniProt P14416); test: Dopamine D2 receptor (DRD2) small molecule antagonists, cell-based qHTS assay (AID 1963595; active means well fitted inhibition curve with a large enough effect in the signal ratio in the repeat runs, with a control signal flat; the % refers to the signal ratio)
In short: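 DRD2-HEK293; 0.1 mM Ro20-1724; cpd 10 min RT; NKH477 200 nM + quinpirole 12 nM, 30 min RT; HTRF cAMP (cAMP-d2/anti-cAMP cryptate), 665/620 nm ratio after 1 h.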

[16] = biological target: KiSS-1 receptor (Homo sapiens) (UniProt Q969F8); test: Human kisspeptin (KISS1R) small molecule agonists, calcium flux assay in KISS1R-HEK293 cells (AID 1920064; active means well fitted activation curve with a large enough effect in the repeat runs)
In short: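 Stable human KISS1R HEK293 line; 18 h plating, 37 C/5% CO2; calcium dye 1 h 37 C; compound pin transfer; kinetic fluorescence Ex/Em 480/540, 3 min.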

[17] = p53 small molecule agonists, cell-based qHTS assay (AID 1963582; active means well fitted activation curve with a large enough effect in the signal ratio in the repeat runs, not every such curve was filed as active; the % refers to the signal ratio)
In short: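 Reporter line: p53RE-bla. Pre-incubation 5 h, 37 C, 5% CO2; compound (DMSO, pin tool) 16 h, 37 C; B/G FRET substrate 2 h RT; fluorescence intensity read.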

[18] = cAMP Responsive Elements (CRE) small molecule agonists, cell-based qHTS assay (AID 1963590)
In short: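 HEK 293T CRE-bla, 2,000 cells/well, 18 h preincubation 37 C/5% CO2; cpds (DMSO) pinned, 3 h; LiveBLAzer B/G FRET substrate, 2 h RT.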

[19] = biological target: Beta-2 adrenergic receptor (Homo sapiens) (UniProt P07550); test: Adrenergic beta2 receptor (ADRB2) small molecule agonists, cell-based qHTS assay (AID 1963593);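 further: CHO cells stably overexpressing human ADRB2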
In short: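 CHO cells stably over-expressing ADRB2 were plated overnight at 37C, then dosed with compounds plus a stimulation mix containing 100uM IBMX and 25uM Ro-20-1724 for 0.5hr at room temperature. cAMP was measured by HTRF competition, 1hr.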

5-hydroxytryptamine receptor 2A (Homo sapiens), sequence (P28223 whole entry, looked up): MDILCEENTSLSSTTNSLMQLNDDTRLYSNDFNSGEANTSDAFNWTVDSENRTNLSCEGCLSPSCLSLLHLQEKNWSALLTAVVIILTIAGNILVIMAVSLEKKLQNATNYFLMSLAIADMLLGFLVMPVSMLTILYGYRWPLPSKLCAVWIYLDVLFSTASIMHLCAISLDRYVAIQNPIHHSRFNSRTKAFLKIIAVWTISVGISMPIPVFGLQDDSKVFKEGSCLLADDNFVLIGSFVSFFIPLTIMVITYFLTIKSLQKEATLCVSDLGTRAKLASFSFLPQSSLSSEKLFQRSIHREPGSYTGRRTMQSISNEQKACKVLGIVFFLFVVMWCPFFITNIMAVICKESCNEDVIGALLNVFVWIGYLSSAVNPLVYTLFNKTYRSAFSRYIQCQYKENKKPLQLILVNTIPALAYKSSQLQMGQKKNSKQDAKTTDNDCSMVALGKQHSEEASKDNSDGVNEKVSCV
Gonadotropin-releasing hormone receptor (Homo sapiens), sequence (P30968 whole entry, looked up): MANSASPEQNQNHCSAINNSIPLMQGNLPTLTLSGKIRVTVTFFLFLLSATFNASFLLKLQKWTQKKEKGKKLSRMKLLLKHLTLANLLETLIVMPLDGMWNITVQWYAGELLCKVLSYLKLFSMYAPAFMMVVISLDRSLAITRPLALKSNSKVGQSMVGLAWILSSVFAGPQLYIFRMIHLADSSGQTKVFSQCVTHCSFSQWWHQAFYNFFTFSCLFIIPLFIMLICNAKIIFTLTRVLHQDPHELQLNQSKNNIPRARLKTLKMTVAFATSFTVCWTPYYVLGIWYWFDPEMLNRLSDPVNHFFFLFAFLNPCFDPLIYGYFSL
Beta-2 adrenergic receptor (Homo sapiens), sequence (P07550 whole entry, looked up): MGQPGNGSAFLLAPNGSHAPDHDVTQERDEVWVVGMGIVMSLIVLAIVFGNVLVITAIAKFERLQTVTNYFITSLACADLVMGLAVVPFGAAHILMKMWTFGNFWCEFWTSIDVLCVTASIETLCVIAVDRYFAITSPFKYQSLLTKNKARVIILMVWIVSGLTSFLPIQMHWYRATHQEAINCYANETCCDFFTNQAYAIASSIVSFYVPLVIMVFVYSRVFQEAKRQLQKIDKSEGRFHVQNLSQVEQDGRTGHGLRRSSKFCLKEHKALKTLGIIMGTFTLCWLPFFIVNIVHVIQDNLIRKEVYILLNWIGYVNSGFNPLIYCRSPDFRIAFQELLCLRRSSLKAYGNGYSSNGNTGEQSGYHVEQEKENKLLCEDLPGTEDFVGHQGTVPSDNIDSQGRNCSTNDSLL
D(2) dopamine receptor (Homo sapiens), sequence (P14416 whole entry, looked up): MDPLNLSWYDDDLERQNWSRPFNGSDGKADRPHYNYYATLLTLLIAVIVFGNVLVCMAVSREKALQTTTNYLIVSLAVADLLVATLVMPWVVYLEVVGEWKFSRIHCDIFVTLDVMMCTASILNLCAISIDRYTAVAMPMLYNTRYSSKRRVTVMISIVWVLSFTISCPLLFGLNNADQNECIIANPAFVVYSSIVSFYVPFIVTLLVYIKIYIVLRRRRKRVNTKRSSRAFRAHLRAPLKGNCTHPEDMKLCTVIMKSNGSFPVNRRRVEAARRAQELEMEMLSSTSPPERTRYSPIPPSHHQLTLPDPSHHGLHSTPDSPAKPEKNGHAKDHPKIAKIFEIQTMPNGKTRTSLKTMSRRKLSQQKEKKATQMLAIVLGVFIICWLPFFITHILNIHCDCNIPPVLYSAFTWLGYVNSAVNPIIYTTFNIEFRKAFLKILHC
KiSS-1 receptor (Homo sapiens), sequence (Q969F8 whole entry, looked up): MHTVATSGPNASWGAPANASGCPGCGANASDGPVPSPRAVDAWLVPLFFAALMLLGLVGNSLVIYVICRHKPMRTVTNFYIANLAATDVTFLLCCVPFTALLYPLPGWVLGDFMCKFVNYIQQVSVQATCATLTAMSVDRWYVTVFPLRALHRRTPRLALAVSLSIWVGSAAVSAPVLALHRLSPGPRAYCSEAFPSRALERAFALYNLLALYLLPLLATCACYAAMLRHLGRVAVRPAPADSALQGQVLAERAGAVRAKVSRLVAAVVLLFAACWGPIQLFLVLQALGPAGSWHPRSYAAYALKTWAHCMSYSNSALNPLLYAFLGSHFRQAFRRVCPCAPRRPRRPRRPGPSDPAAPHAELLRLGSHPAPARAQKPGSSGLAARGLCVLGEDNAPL
Muscarinic acetylcholine receptor M1 (Homo sapiens), sequence (P11229 whole entry, looked up): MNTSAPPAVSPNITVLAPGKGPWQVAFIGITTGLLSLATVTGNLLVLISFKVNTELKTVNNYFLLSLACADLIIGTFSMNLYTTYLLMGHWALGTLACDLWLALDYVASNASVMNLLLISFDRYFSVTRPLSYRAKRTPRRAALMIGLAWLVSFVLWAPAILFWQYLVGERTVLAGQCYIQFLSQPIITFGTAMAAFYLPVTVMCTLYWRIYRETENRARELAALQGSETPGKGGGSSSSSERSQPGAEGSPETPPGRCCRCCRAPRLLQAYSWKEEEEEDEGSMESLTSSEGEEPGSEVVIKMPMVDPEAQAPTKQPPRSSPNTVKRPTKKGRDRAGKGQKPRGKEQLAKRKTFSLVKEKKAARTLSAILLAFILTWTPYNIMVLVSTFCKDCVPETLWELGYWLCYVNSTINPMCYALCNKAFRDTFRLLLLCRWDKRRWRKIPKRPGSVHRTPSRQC

Compound	Potency [1]	Potency [2]	Potency [3]	Potency [4]	Potency [5]	Potency [6]	Potency [7]	Potency [8]	Potency [9]	Potency [10]	Potency [11]	Potency [12]	Potency [13]	Potency [14]	Potency [15]	Potency [16]	Potency [17]	Potency [18]	Potency [19]
CC(C)(c1cc(Cl)c(O)c(Cl)c1)c1cc(Cl)c(O)c(Cl)c1	38.9 µM (active)	inactive	inactive	inactive	40.8 µM (active)	inactive	inactive	inactive and 13.3 µM (active)	55 µM (active) and 24.5 µM (active)	33.4 µM (active) and inactive	inactive	inactive	inactive	inactive	inactive				
O=C1Nc2ccc(Cl)cc2C(c2ccccc2)=NC1O (centres undefined)	inactive	inactive					inactive	inactive	inactive	inactive	inactive		inactive	inactive	inactive	inactive	inactive	inactive	inactive
CCNC(=O)[C@@H]1CCCN1C(=O)[C@H](CCCN=C(N)N)NC(=O)[C@H](CC(C)C)NC(=O)CNC(=O)[C@H](Cc1ccc(O)cc1)NC(=O)[C@H](CO)NC(=O)[C@H](Cc1c[nH]c2ccccc12)NC(=O)[C@H](Cc1cnc[nH]1)NC(=O)[C@@H]1CCC(=O)N1 ([pGlu]HWSYGLRP-NHEt)								inactive	inactive	inactive	inactive								
C#C[C@]1(O)CC[C@H]2[C@@H]3CCC4=CC(=O)CCC4=C3C=C[C@@]21CC	inactive	inactive			inactive				inactive	inactive	inactive			inactive	inactive				
O=[N+]([O-])c1cccc(CCl)c1	inactive	inactive				inactive	inactive	inactive	inactive	inactive	inactive	inactive		inactive	inactive			inactive	
CCOP(=S)(OCC)OC(Cl)C(Cl)(Cl)Cl (centres undefined)	inactive	inactive				inactive	inactive	inactive	inactive	inactive	inactive	inactive	inactive	inactive	inactive	inactive	inactive	inactive	
COCCOCCO	inactive	inactive				1.62 µM (active)			inactive	inactive		inactive	inactive			inactive			
O=[N+]([O-])c1ccccc1Cl								inactive	inactive	inactive	inactive		inactive	inactive	inactive				inactive
CCCCCCCCCCCCCCC(Br)C(=O)O (centres undefined)	inactive	inactive	inactive	inactive	inactive		inactive	inactive	inactive	inactive	inactive		inactive	inactive	inactive			inactive	
Oc1c(Cl)cc(Cl)cc1Cl								inactive	inactive				inactive	inactive	inactive				
O=C(O)C(F)(F)C(F)(F)C(F)(F)C(F)(F)C(F)(F)F	inactive	inactive	inactive	inactive	inactive	inactive	inactive	inactive	inactive	inactive			inactive	inactive	inactive		inactive	inactive	inactive
